Out of some 39,000 compounds screened, about 500 (1.3%) were called active. Many of the other results were omitted from the sample, so actives are more common in it than they were.

The test system of the test is S. aureus RN4220. Briefly: growth inhibition call (relative growth <= 0.2). As to conditions: 50 µM.
As to `O=C(NCCN1CCOCC1)C(=O)NC[C@H]1OCCN1S(=O)(=O)c1ccc(F)cc1`, the growth inhibition call is “inactive”. For `COc1ccc2c3c([nH]c2c1)[C@H](CO)N(C[C@]13CN(CCc2ccccc2)C1)C(=O)CN1CCOCC1`, the growth inhibition call is “inactive”. In the case of `O=C1NCCN1c1cccnc1`, the growth inhibition call is “inactive”.

Regarding `CCCN(C)C[C@H]1OCCCC[C@@H](C)Oc2ccc(NC(=O)Nc3ccc(C(F)(F)F)cc3)cc2C(=O)N([C@H](C)CO)C[C@H]1C`, the growth inhibition call is “inactive”.

Turning to `C[C@H](CO)N1C[C@H](C)[C@H](CN(C)C(=O)CCCN(C)C)OCCCC[C@H](C)Oc2ccc(NS(C)(=O)=O)cc2C1=O`, the growth inhibition call is “inactive”. Next, `C[C@H]1CN([C@@H](C)CO)C(=O)Cc2cc(NS(=O)(=O)c3cn(C)cn3)ccc2O[C@@H]1CN(C)C(=O)Nc1ccc2c(c1)OCO2`: “inactive”. Turning to `CC(C)(C)[S@@](=O)N1Cc2cc(C(=O)N[C@@H]3CCN(Cc4ccccc4)C3)nc(-c3cccc(-c4ccncc4)c3)c2[C@H]1CCO`, the growth inhibition call is “inactive”.

For the compound `COc1ccc(S(=O)(=O)N(C)C[C@@H]2Oc3ccc(NC(=O)c4ccncc4)cc3C(=O)N([C@H](C)CO)C[C@H]2C)cc1`, the growth inhibition call was “inactive”. Turning to `C[N+](C)(C)CCCCNC(=O)[C@@H]1C[C@@H]2C(=O)N[C@@H](CCCC[N+](C)(C)C)C(=O)N2[C@@H]1c1cccc(OCCO)c1`, the growth inhibition call was “inactive”. To `Cc1noc(C)c1S(=O)(=O)N(C)C[C@@H]1Oc2ccc(NC(=O)Cn3cnnn3)cc2CC(=O)N([C@H](C)CO)C[C@@H]1C` belongs “inactive”. Next, `CO[C@H](CN(C)C(=O)Nc1ccc(C(F)(F)F)cc1)[C@H](C)CN(Cc1ccccc1Cl)[C@H](C)CO`: “inactive”; `C[C@@H]1CN([C@H](C)CO)C(=O)c2cccc(NC(=O)C3CCCCC3)c2O[C@@H]1CN(C)C(=O)Nc1ccc(C(F)(F)F)cc1`: “active”.

As for `C[C@@H]1CN([C@@H](C)CO)C(=O)c2cc(NC(=O)c3ccccc3)ccc2O[C@@H](C)CCCCO[C@H]1CN(C)Cc1ccc2c(c1)OCO2`, the growth inhibition call is “inactive”. Take `C[C@@H]1CCCCO[C@@H](CN(C)Cc2ccncc2)[C@@H](C)CN([C@@H](C)CO)C(=O)c2cc(NC(=O)Nc3ccc4c(c3)OCO4)ccc2O1`: the growth inhibition call is “inactive”. With `CC1CCC(C(C)C)C(=O)C1` (centres undefined), the growth inhibition call is “inactive”. As to `C[C@@H]1CN([C@@H](C)CO)S(=O)(=O)c2ccc(-c3cccc(C#N)c3)cc2O[C@H]1CN(C)C(=O)c1cccnc1`, the growth inhibition call is “inactive”. In the case of `COc1cccc(S(=O)(=O)N(C)C[C@H]2OCc3cn(nn3)CCCC(=O)N([C@H](C)CO)C[C@@H]2C)c1`, the growth inhibition call was “inactive”. To `COC(=O)c1c2oc(c1C(=O)OC)C(=O)N(C)Cc1cn(nn1)C[C@@H](C)NC(=O)N[C@H](CO)CC2` belongs “inactive”; to `C[C@H](CO)N1C[C@H](C)[C@H](CN(C)S(=O)(=O)c2ccc3ccccc3c2)OCc2cnnn2CCCC1=O`, “inactive”. For the compound `C[C@@H]1CN([C@@H](C)CO)C(=O)c2cc(NC(=O)c3ccccc3)ccc2O[C@@H](C)CCCCO[C@@H]1CN(C)Cc1ccc(C(F)(F)F)cc1`, the growth inhibition call is “inactive”. In the case of `C=CCc1ccc(O)c(OC)c1`, the growth inhibition call was “active”.

Turning to `CCOc1ccc(Nc2c3ccccc3nc3ccccc23)cc1`, the growth inhibition call is “inactive”. For the compound `COc1ccc(S(=O)(=O)Nc2ccc3c(c2)CC(=O)N([C@@H](C)CO)C[C@H](C)[C@H](CN(C)C(=O)Nc2c(C)noc2C)O3)cc1`, the growth inhibition call was “inactive”.

On to `O=C(C[C@@H]1CC[C@H]2[C@@H](COC[C@@H](O)CN2C(=O)Nc2ccc(Cl)cc2)O1)NC1Cc2ccccc2C1`, for which the growth inhibition call was “inactive”.

Consider `OCc1cn(-c2ccccc2)nn1`, for which the growth inhibition call was “inactive”. As to `CC1(C)SC2C(NC(=O)C(C(=O)[O-])c3ccccc3)C(=O)N2C1C(=O)[O-].[Na+].[Na+]` (centres undefined), the growth inhibition call is “active”. To `Cc1ccc(S(=O)(=O)N(C)C[C@H]2Oc3ccc(NS(=O)(=O)c4ccccc4)cc3C(=O)N([C@@H](C)CO)C[C@H]2C)cc1` belongs “inactive”. Consider `Cn1cnc(CCNC(=O)C[C@H]2CC[C@@H]3[C@H](COC[C@@H](O)CN3C(=O)Nc3ccc(Cl)cc3)O2)c1`, for which the growth inhibition call is “inactive”. With `CCCCc1oc2ccccc2c1C(=O)c1cc(I)c(OCCN(CC)CC)c(I)c1`, the growth inhibition call was “inactive”. Take `CC(/C=C/C(=O)NO)=C\c1ccccc1OCc1cn(-c2cccc(N(S(=O)(=O)c3ccc(C)cc3)S(=O)(=O)c3ccc(C)cc3)c2)nn1`: the growth inhibition call was “inactive”. Consider `C[C@@H]1CN([C@H](C)CO)C(=O)c2cc(NC(=O)C3CCCCC3)ccc2O[C@@H](C)CCCCO[C@H]1CN(C)C(=O)Nc1ccc(F)cc1`, for which the growth inhibition call is “inactive”. On to `C[C@H](CO)N1C[C@H](C)[C@H](CN(C)Cc2ccc3c(c2)OCO3)OCCCC[C@H](C)Oc2ccc(NC(=O)CCC(F)(F)F)cc2C1=O`, for which the growth inhibition call is “inactive”. To `C[C@H]1CNC(=O)O1` belongs “inactive”; to `CC(C)[C@@H](O)C[C@@H](C)O[C@@H]1O[C@H](CO[C@@H]2OC[C@](O)(CO)[C@H]2O)[C@@H](O)[C@H](O)[C@H]1O`, “inactive”; to `C[C@H](CO)N1C[C@H](C)[C@H](CN(C)C(=O)Nc2cccc3ccccc23)Oc2c(NC(=O)Nc3ccc(C(F)(F)F)cc3)cccc2C1=O`, “inactive”.

With `C[C@H](CO)N1C[C@H](C)[C@@H](CN(C)Cc2ccccc2)OCCCC[C@H](C)Oc2ccc(NC(=O)C3CCCCC3)cc2C1=O`, the growth inhibition call was “inactive”. As to `CCn1cc(C(=O)O)c(=O)c2ccc(C)nc21`, the growth inhibition call is “inactive”.

Regarding `Cc1ccc(S(=O)(=O)Nc2cccc3c2O[C@H](CN(C)Cc2ccc(C(F)(F)F)cc2)[C@H](C)CN([C@@H](C)CO)C3=O)cc1`, the growth inhibition call was “inactive”.

For `C[C@@H]1CN([C@H](C)CO)S(=O)(=O)c2ccc(C#CC3(O)CCCC3)cc2O[C@H]1CN(C)C(=O)Cc1cccnc1`, the growth inhibition call was “inactive”. Take `CN(C)C(=O)C[C@@H]1CC[C@@H](NC(=O)C2CC2)[C@@H](CO)O1`: the growth inhibition call was “inactive”. To `CCOC(=O)CCC(=O)O[C@H]1[C@H](O[C@@H]2[C@@H](C)[C@H](O[C@H]3C[C@@](C)(OC)[C@@H](O)[C@H](C)O3)[C@@H](C)C(=O)O[C@H](CC)[C@@](C)(O)[C@H](O)[C@@H](C)C(=O)[C@H](C)C[C@@]2(C)O)O[C@H](C)C[C@@H]1N(C)C` belongs “active”; to `C[C@H]1CN([C@@H](C)CO)C(=O)c2cccc(NC(=O)Nc3ccc(C(F)(F)F)cc3)c2O[C@@H]1CN(C)CC1CCCCC1`, “inactive”; to `COc1cc(OC)cc(-c2ccc([C@H]3CC(=O)C[C@@H](c4ccccc4)C34C(=O)OC(C)(C)OC4=O)cc2)c1`, “inactive”.

For the compound `C[C@H]1CN([C@@H](C)CO)C(=O)c2cccc(NC(=O)c3cnccn3)c2O[C@@H]1CN(C)Cc1ccncc1`, the growth inhibition call was “inactive”. Consider `CN1CCN(C(=O)C[C@H]2C[C@H]3c4cc(NC(=O)c5ccc6c(c5)OCO6)ccc4O[C@H]3[C@H](CO)O2)CC1`, for which the growth inhibition call is “inactive”. On to `O=C(Nc1nc(OCCN2CCCC2=O)cnc1-c1cc(Cl)cc(Cl)c1)c1cc2ccccc2s1`, for which the growth inhibition call was “inactive”. As for `COc1ccc(-c2cc3c(c(CCc4ccccc4)n2)[Si](C(C)C)(C(C)C)O[C@H]3c2ccccc2)cn1`, the growth inhibition call was “inactive”. On to `c1ccc(Nc2nc3c(ccc4ccccc43)s2)cc1`, for which the growth inhibition call was “inactive”.

With `COc1ccc2c3c([nH]c2c1)[C@@H](CO)N(C[C@]13CCN(CC1)Cc1ccc(cc1)F)C(=O)Nc1ccc(cc1)F`, the growth inhibition call was “active”. With `Cn1cnc(CCNC(=O)C[C@@H]2CC[C@H]3[C@@H](COC[C@H](O)CN3C(=O)Nc3ccc(Cl)cc3)O2)c1`, the growth inhibition call was “inactive”. Next, `c1n[nH]nc1SSc1cn[nH]n1`: “active”. For the compound `Cn1cnc(S(=O)(=O)N2C[C@@H](O)COC[C@H]3O[C@@H](CC(=O)NCc4ccc(F)cc4)CC[C@@H]32)c1`, the growth inhibition call was “inactive”. For `C[C@@H]1CCCCO[C@H](CN(C)C(=O)CCCN(C)C)[C@@H](C)CN([C@@H](C)CO)C(=O)c2cc(NC(=O)Nc3cccc4ccccc34)ccc2O1`, the growth inhibition call was “inactive”.

Regarding `O=[N+]([O-])c1cncn1CCN1CCOCC1`, the growth inhibition call was “inactive”. For the compound `O=C(NCC(F)(F)F)[C@H]1[C@H](CO)[C@H]2Cn3c(cccc3=O)[C@@H]1N2C(=O)C1CCC1`, the growth inhibition call is “inactive”. On to `CO[C@@H]1CN(C)C(=O)c2cc(NC(=O)Nc3ccc(Cl)cc3)ccc2OC[C@@H](C)N(C(=O)Nc2c(C)noc2C)C[C@@H]1C`, for which the growth inhibition call was “inactive”. To `S=c1ccss1` belongs “active”; to `CC(=O)[C@]1(O)Cc2c(O)c3c(c(O)c2[C@@H](O[C@@H]2C[C@@H](N)[C@H](O)[C@@H](C)O2)C1)C(=O)c1c(O)cccc1C3=O`, “active”; to `Cn1nnnc1SCC1=C(C(=O)[O-])N2C(=O)C(NC(=O)C(O)c3ccccc3)C2SC1.[Na+]` (centres undefined), “active”. On to `O=C(NCCN1CCOCC1)[C@@]1(Cc2ccccc2)N=C(c2ccc(OCCCO)cc2)O[C@H]1c1ccccc1`, for which the growth inhibition call was “inactive”. On to `C[C@H]1CN([C@@H](C)CO)C(=O)c2cccc(NC(=O)Nc3ccc4c(c3)OCO4)c2O[C@H]1CN(C)C(=O)Nc1cccc2ccccc12`, for which the growth inhibition call was “inactive”.

As for `CCc1oc2ccccc2c1C(=O)c1cc(Br)c(O)c(Br)c1`, the growth inhibition call was “active”. For the compound `CCCC1CC(C(=O)NC(C(C)Cl)C2OC(SC)C(O)C(O)C2O)N(C)C1.Cl` (centres undefined), the growth inhibition call was “active”. Take `CC(C)(O)CC(=O)NCCn1ccc2ncnc(Nc3ccc(Oc4cccc(C(F)(F)F)c4)c(Cl)c3)c21`: the growth inhibition call is “active”.

For `C[C@@H]1CCCCO[C@@H](CN(C)CC2CC2)[C@@H](C)CN([C@H](C)CO)C(=O)c2cc(NC(=O)Nc3ccc(C(F)(F)F)cc3)ccc2O1`, the growth inhibition call is “inactive”. Take `CCCN(C)C[C@H]1OCCCC[C@@H](C)Oc2ccc(NC(=O)Nc3ccc(F)cc3)cc2C(=O)N([C@H](C)CO)C[C@@H]1C`: the growth inhibition call is “inactive”. For the compound `C[C@H](CO)N1C[C@H](C)[C@@H](CN(C)C(=O)Nc2ccc(C(F)(F)F)cc2)Oc2c(NC(=O)C3CCCCC3)cccc2C1=O`, the growth inhibition call is “inactive”. Next, `Cc1ccc(S(=O)(=O)N(C)C[C@H]2Oc3ccc(NS(=O)(=O)c4ccccc4)cc3C(=O)N([C@@H](C)CO)C[C@@H]2C)cc1`: “inactive”; `C[C@@H]1CN([C@@H](C)CO)C(=O)c2cc(NC(=O)Nc3ccc(C(F)(F)F)cc3)ccc2O[C@@H](C)CCCCO[C@H]1CN(C)Cc1ccc(C(=O)O)cc1`: “inactive”.

Values taken from the antibiotic and cytotoxicity screens of Wong et al. (2023).
